From PubChem BioAssay

assay: inhibitors of the yeast RAM network, pilot screen, dse1pr::URA3 reporter, 5-FOA selection (AID 869);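 note: 0% = DMSO wells with no growth and 100% = 10 µM 1-NA-PP1 with full growth; RAM network block rescues cells from 5-FOA so hits raise OD615 growth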; conditions: S. cerevisiae dse1pr::URA3 5-FOA growth, OD615, 2 d; at 10 µM; hits give high values; strain carries analog-sensitive mutant Cbk1 kinase;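 active = inhibition over a set limit, the all-compound mean plus 3 SD, in both replicate runs; inconclusive = over that limit in just one replicate run; inactive = at or under that limit in both runs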

inhibition, inactive:
CCCC(=O)NCCCc1nc2ccccc2n1CC -0.16%
CCC(=O)Nc1c2c(nn1-c1ccc(F)cc1)CS(=O)C2 (centres undefined) 0.265%
O=C(c1cc(C2CC2)on1)N1CCOCC1 1.57%
COC(=O)c1ccc(NC(=O)c2cnc3scc(C)n3c2=O)cc1 0.345%
Cc1ccnc(Nc2nc3ccccc3o2)n1 0.905%
NC(=O)c1ccsc1NC(=O)C1CC1 1.22%
Cn1c(=O)[nH]c(=O)c2c1nc(CN1CCOCC1)n2Cc1ccc(F)cc1 2.65%
CCOc1ccc(N(CC(=O)Nc2ccc(OC)cc2)S(=O)(=O)c2c(C)noc2C)cc1 3.53%
COCCn1c(=O)[nH]c2cc(C(=O)NCC3CCCO3)ccc2c1=O (centres undefined) 1.23%
CCOC(=O)c1ccc(NC(=O)CSc2nnc(Cn3c(=O)sc4ccccc43)n2C)cc1 0.665%
COc1ccc(N(CC(=O)NCc2ccc3c(c2)OCO3)S(=O)(=O)c2c(C)nn(C)c2C)cc1 0.12%
CCOC(=O)C1CCN(c2c(N3CCN(Cc4ccccc4)CC3)c(=O)c2=O)CC1 1.52%
COc1ccc(NC(=O)C(c2ccccc2)N(C)C(=O)c2cnccn2)cc1 (centres undefined) 0.88%
c1cnn(-c2nc(N3CCOCC3)nc(N3CCOCC3)n2)c1 1.96%
O=C(NCCCN1CCN(c2ccccc2F)CC1)C1CCCN(S(=O)(=O)c2cnc[nH]2)C1 (centres undefined) -0.46%
CCOc1ccc(N2CC(=O)SC2=S)cc1 0.425%
O=C(NCCC1=CCCCC1)NC1CCCCC1 1.33%
CCCCNC(=O)Nc1cc(C(=O)OC)ccc1C 1.55%
Cc1cccc(-c2nnc(-c3ccccc3)o2)c1 1.5%
O=C1CCC(=O)N1c1ccc(CSc2nc3ccccc3[nH]2)cc1 1.06%
CCCSc1nnc(Cn2c(=O)sc3ccccc32)n1C 0.415%
C=CCSC1=N/C(=C\c2ccc3c(c2)OCO3)C(=O)S1 4.59%
COc1ccc(OC)c2c1sc(=NC(=O)C(C)C)n2C 0.575%
CCN(CC)c1cc(C)c2cc(NC(=O)CNC(C)=O)ccc2n1 1.11%
